KCNQ2 inh – blocks the rat KCNQ2 potassium channel; O88943; CHO-K1 KCNQ2, FluxOR thallium flux, 20 min; active compounds read low; B-score at 10 µM; actives 1.1% (n = 310,000);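 active = fluorescence ratio B-score at most minus 3 library SDs, with starting brightness B-score within 2 library SDs, cut at about -5.5 in these data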
Target sequence (O88943 whole entry, looked up): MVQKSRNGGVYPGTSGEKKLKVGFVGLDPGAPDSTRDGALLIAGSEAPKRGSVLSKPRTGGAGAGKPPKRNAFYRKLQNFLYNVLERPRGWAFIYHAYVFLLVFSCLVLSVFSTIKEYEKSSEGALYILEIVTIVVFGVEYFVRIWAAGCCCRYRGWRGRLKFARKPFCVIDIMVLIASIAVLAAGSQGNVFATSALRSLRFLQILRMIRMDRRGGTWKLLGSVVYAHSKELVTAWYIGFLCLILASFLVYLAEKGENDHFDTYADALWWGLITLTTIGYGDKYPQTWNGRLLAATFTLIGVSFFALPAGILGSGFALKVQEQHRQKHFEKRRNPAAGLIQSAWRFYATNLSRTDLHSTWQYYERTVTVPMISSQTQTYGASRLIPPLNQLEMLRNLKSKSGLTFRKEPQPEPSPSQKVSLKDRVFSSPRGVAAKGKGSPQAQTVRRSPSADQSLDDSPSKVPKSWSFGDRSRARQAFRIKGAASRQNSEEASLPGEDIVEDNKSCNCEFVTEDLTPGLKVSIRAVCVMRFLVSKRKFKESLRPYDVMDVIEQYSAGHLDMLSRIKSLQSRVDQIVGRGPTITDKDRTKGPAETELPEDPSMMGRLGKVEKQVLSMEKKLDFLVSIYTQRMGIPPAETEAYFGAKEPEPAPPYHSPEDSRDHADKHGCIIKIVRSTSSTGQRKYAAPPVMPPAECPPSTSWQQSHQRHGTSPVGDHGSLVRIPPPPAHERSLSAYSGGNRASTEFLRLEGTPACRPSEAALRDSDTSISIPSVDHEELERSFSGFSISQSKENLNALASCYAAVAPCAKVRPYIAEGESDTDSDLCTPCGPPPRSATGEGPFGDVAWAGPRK
KCNQ2 pot – enhances the rat KCNQ2 potassium channel; O88943; CHO-K1 KCNQ2, FluxOR thallium flux fluorescence; active compounds read high; B-score at 10 µM; actives 0.54% (n = 310,000); AID 2239;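 active = fluorescence ratio B-score at least 3 SD of library B-scores, with initial fluorescence B-score within 3 of them, cut at about 5.3 in these data; same plate scores as AID 2156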;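 note: B-score of peak minus minimum over baseline fluorescence ratio after K+ and Tl+ stimulus; positive B-score means potentiation of KCNQ2 with more thallium influx and brighter signal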
The depositor's hits bear a star; i = inactive; / = no result shown. The list is not random: actives were taken first. Their share in the collection is about 1.6%.

SMILES	KCNQ2 inh	KCNQ2 pot
O=C(c1cc(-c2ccccc2)nc2ccccc12)N1CCCC1	i	0.04
COc1ccc2[nH]cc(CCNC(=O)Cc3ccc(F)cc3)c2c1	i	0.04
COC(=O)c1sc(NC(=O)C2c3ccccc3Oc3ccccc32)c(C(=O)OC)c1C	i	/
Cc1cc2cc(CCNS(=O)(=O)c3ccc(F)cc3)c(=O)[nH]c2cc1C	i	0.09
Oc1c(Cl)cc(Cl)cc1CNn1cnnc1	i	/
Cc1ccc(-c2nnn(CC(=O)N(CCN3CCOCC3)C(C(=O)NC(C)(C)C)c3ccco3)n2)cc1 (stereo not drawn)	i	/
COc1cc(OC)cc(-c2cc3nc4c(c(N5CCN(c6ncccn6)CC5)n3n2)CCCC4)c1	-6.2*	-6.2
Cc1cc(C)n(-c2ccc(Cl)c(C(=O)Nc3cc(C(F)(F)F)ccc3Cl)n2)n1	i	/
O=C1CC(=C(c2ccccc2)c2ccccc2)C(=O)N1CCN1CCN(c2cccc(Cl)c2)CC1	-5.63*	-5.63
Cc1cc(S(=O)(=O)c2ccc([N+](=O)[O-])cn2)ccc1Br	i	/
COc1ccc(CCNC(=O)[C@@H](NC(=O)N2CC(=O)Nc3ccccc32)C(C)C)cc1OC	i	/
O=C(Nc1ccc([N+](=O)[O-])cn1)c1cc(-c2cccc(Cl)c2)nc2ccccc12	-5.58*	-5.58
O=C(Nc1ccc(F)c(F)c1)c1cnc(-c2ccccc2)nc1-c1ccccc1	-5.62*	-5.62
CN1CCN(C(=O)CSc2nc(-c3ccco3)cc(C(F)(F)F)n2)CC1	i	0.86
CCCCOc1ccc(C(=O)NCC(=O)NCC2CCCO2)cc1 (stereo not drawn)	i	/
CN(C(=O)c1nn(C)c2c1CSc1ccccc1-2)c1ccc(F)cc1	-6.51*	-6.51
Cc1ccc(S(=O)(=O)Nc2c(C)nn(C)c2C)c(C)c1	i	/
CC(=O)N1CC(=O)N=C1SCC(=O)Nc1nc(-c2ccccc2)c(-c2ccccc2)s1	i	/
CN1CCN(S(=O)(=O)c2cccc(C(=O)Nc3ccccc3N3CCCCC3)c2)CC1	-6.01*	-6.01
O=C(CN1CCN(Cc2ccccc2)CC1)N1CCCc2ccccc21	i	0.64
Cc1ccc(S(=O)(=O)NC(CC(C)C)C(=O)Oc2ccc3c4c(c(=O)oc3c2)CCC4)cc1 (stereo not drawn)	-7.87*	-7.87
COC(=O)c1ccc(COc2c(F)c(F)cc(F)c2F)o1	i	/
O=C(CSCc1ccc(Cl)cc1)NCCSCc1ccco1	-6.39*	-6.39
O=C1c2ccccc2C(=O)N1CCCCN(C(=O)c1ccc(Cl)s1)c1ccc(Cl)cc1	-5.61*	-5.61
COc1ccc2oc(C(=O)OCC(=O)N3CCN(S(=O)(=O)c4ccc(C)cc4)CC3)c(C)c2c1	i	1.21
SMILES	KCNQ2 inh	KCNQ2 pot
CCCn1c(C(C)Nc2nc(-c3ccc(Cl)c([N+](=O)[O-])c3)cs2)nc2cc(Cl)c(N3CCCCC3)cc21 (stereo not drawn)	i	0.49
Cc1ccccc1OCCC(=O)Nc1ccc(N2CCOCC2)cc1N1CCOCC1	i	1.05
O=C(CCN=C1NS(=O)(=O)c2ccccc21)OCc1cccc(Cl)c1	i	/
CCOC(=O)Cn1c(S(=O)(=O)Cc2ccccc2)nc2ccccc21	i	0.3
CC(C)C(CCNC(=O)CN1C(=O)c2ccccc2C1=O)c1ccco1 (stereo not drawn)	i	/
COc1ccc(NC2CCCN(C(=O)COc3ccc(Cl)cc3C)C2)cc1OC (stereo not drawn)	-6.13*	-6.13
CC1=C(C(=O)NCc2ccco2)C2(CCC(C)CC2)OC1=O (stereo not drawn)	i	0.4
c1ccc2c(c1)CCN(c1ncnc3c1[nH]c1ccccc13)C2	i	/
O=C(Cc1ccc([N+](=O)[O-])cc1)N1N=C(C2CC2)CC1(O)C(F)(F)F (stereo not drawn)	i	0.89
COc1ccc(CC2(CO)CCN(S(=O)(=O)c3cccc4cccnc34)CC2)cc1	i	0.49
CCC(=O)N1CCN(c2cc(N3CCCC3)c(F)cc2[N+](=O)[O-])CC1	i	0.05
COc1ccc(OC)c(-n2c(SCC(=O)Nc3cccc(S(N)(=O)=O)c3)nc3ccccc3c2=O)c1	i	0.7
COc1ccc(C(=O)Cn2c(=N)n(C)c3ccccc32)cc1	i	/
O=C(NC(Cc1ccccc1)C(=O)N1CCCCCC1)c1ccccc1 (stereo not drawn)	i	/
CCC(=O)NC1CCN(C(=S)NC)CC1	i	0.88
O=c1c2c3c(sc2[nH]c(=S)n1Cc1ccco1)CCC3	i	4.69
O=C(c1cc2ccccc2o1)N1CCN(c2ccccn2)CC1	i	/
CCOC(=O)c1cccc(-n2c(C)cc(C=O)c2C)c1	i	2.61
COc1cccc(C(=O)Nc2nnc(SCC(=O)Nc3ccc(NC(C)=O)cc3)s2)c1	i	0.52
Cc1ccc(OCC(=O)NCc2cccs2)c([N+](=O)[O-])n1	i	/
Cc1[nH]c2ccc(C(=O)N3CCN(c4ccccc4Cl)CC3)cc2c1C	-6.55*	-6.55
CSCC(=O)N1CCCC(N2CCN(c3cccc(C(F)(F)F)c3)CC2)C1 (stereo not drawn)	-6.77*	-6.77
O=S1(=O)C=C(Oc2ccc3ccccc3c2)c2ccccc21	-6.11*	-6.11
COc1cc(NS(=O)(=O)c2ccc(NC(=S)NC(=O)c3ccc(F)c(F)c3)cc2)nc(OC)n1	i	0.62
O=C(Oc1ccccc1)c1cccc2cccc(C(=O)Oc3ccccc3)c12	-5.79*	-5.79
SMILES	KCNQ2 inh	KCNQ2 pot
CCc1cccc(NC(=O)CCCn2nc(C)c3c(C)n(-c4ccccc4)nc3c2=O)c1	i	/
CCOC(=O)N1CCN(C(=O)COC(=O)C2CCN(S(=O)(=O)c3c(Cl)cccc3Cl)CC2)CC1	i	1.71
Cc1cc(C)cc(N(CC(=O)N2CCN(c3ccccc3)CC2)S(=O)(=O)c2c(C)noc2C)c1	-6.54*	-6.54
O=C(OC1CCCCC1)c1ccc(NC(=O)c2ccco2)cc1	i	2.39
Cc1ccc(N=Cc2cc(Br)cc(Cl)c2O)cc1	i	12.3*
O=C(N1CCN(Cc2ccccc2)CC1)C12CC3CC(CC(C3)C1)C2	-5.61*	-5.61
O=C(Nc1ccccn1)c1cc(-c2cccc(Cl)c2)nc2ccccc12	-5.64*	-5.64
Cc1ccc(-n2c(SCC(=O)Nc3ccc4c5c(cccc35)CC4)nc(O)c(C)c2=O)cc1	i	7.02*
O=c1oc2cc(Br)ccc2n1Cc1ccccc1	i	/
CC(C)NCC(O)COc1cccc2ccccc12 (stereo not drawn)	i	/
CCC1CCCCN1C(=S)NC(=O)c1cccs1 (stereo not drawn)	i	4.63
Cn1cc(CCCC(=O)NCc2ccc(F)cc2)c2ccccc21	i	/
COc1cccc(CNC(=O)CSCc2cnn(-c3ccccc3)c2-n2cccc2)c1OC	i	/
O=C1CN(c2nc(-c3cccnc3)nc3sc4c(c23)CCCC4)CCN1	-5.68*	-5.68
CCCC1=Nc2cc(C(=O)N3CCN(c4ccccn4)CC3)ccc2Sc2ccc(C)cc21	-5.65*	-5.65
Nc1cc(-c2ccc(Cl)cc2)nn1S(=O)(=O)c1cccc2nsnc12	i	5.12

Bioassay records as filed in PubChem BioAssay.
